Bioassay records: PubChem BioAssay, Johns Hopkins Ion Channel Center
KCNQ2 pot = enhances the rat KCNQ2 potassium channel; CHO-K1 KCNQ2, FluxOR thallium flux fluorescence; stronger effect = higher value; 310,000 compounds, 0.54% hits; O88943; B-score at 10 µM;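 active = fluorescence ratio B-score at least 3 SD of library B-scores, with initial fluorescence B-score within 3 of them, cut at about 5.3 in these data; same plate scores as AID 2156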;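 note: B-score of peak minus minimum over baseline fluorescence ratio after K+ and Tl+ stimulus; positive B-score means potentiation of KCNQ2 with more thallium influx and brighter signal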
KCNQ2 inh = blocks the rat KCNQ2 potassium channel; CHO-K1 KCNQ2, FluxOR thallium flux, 20 min; stronger effect = lower value; B-score at 10 µM; 310,000 compounds, 1.1% hits; AID 2156;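 active = fluorescence ratio B-score at most minus 3 library SDs, with starting brightness B-score within 2 library SDs, cut at about -5.5 in these data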
KCNQ2 block conf = confirmation of rat KCNQ2 potassium channel inhibitors; shares compounds with KCNQ2 inh; 1,000 compounds, 57% hits; KCNQ2-expressing cells, thallium flux, inhibition; stronger effect = lower value; AID 493025; activity change, negative = inhibition, % at 10 µM
KCNQ1 spec = selectivity of KCNQ2 inhibitors against human KCNQ1; shares compounds with KCNQ2 inh; KCNQ1-expressing cells, FluxOR thallium flux fluorescence; stronger effect = lower value; activity change, negative = inhibition, % at 10 µM; 1,000 compounds, 15% hits; AID 493026;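 active = activity change at least 3 SD of negative controls below their mean in both duplicate wells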;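 note: CHO cells stably transfected with KCNQ1 and depolarized by potassium stimulus; peak minus minimum fluorescence over baseline after thallium addition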
Target sequence (P51787 whole entry, looked up): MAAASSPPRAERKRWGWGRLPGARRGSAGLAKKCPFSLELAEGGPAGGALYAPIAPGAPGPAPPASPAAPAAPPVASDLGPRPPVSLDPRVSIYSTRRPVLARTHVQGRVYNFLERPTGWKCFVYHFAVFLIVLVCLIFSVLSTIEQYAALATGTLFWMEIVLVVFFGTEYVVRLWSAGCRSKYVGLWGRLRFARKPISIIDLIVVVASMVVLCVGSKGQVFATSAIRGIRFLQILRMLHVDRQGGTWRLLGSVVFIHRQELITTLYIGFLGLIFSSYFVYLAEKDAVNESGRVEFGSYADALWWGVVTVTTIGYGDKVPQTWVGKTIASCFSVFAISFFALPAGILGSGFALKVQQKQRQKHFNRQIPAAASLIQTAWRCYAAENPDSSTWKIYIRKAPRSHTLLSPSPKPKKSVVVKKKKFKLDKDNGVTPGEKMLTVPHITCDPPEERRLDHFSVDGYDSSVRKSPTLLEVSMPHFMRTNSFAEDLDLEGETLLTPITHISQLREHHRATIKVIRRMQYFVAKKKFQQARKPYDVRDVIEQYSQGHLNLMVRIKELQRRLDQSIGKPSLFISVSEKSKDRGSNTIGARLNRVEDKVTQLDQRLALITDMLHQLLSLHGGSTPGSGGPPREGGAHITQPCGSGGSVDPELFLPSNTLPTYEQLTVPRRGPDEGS
CHO Tl ctr = counter-screen for KCNQ2 inhibitors: effect in parental CHO cells; 1,000 compounds, 14% hits; thallium flux counter-screen; stronger effect = lower value; shares compounds with KCNQ2 inh; AID 493029; activity change, % at 10 µM
KCNQ2 patch conf = rat KCNQ2 inhibition confirmed by electrophysiology. shares compounds with KCNQ2 inh. KCNQ2-expressing cells, automated patch clamp current. calls only at 10 µM. 550 compounds, 49% hits. AID 588531
Kir21 conf inh = confirmation of mouse Kir2.1 potassium channel inhibitors. AID 2032. Kir2.1-expressing cells, FluxOR thallium flux fluorescence; stronger effect = lower value. shares compounds with KCNQ2 pot. Tl flux remaining, % of negative control (stronger effect = lower value), % at 10 µM. 2,300 compounds, 41% hits;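 active = Primary-screen hit whose thallium flux fell at least 3 control SD below untreated wells in both duplicates, with normal baseline fluorescence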
HEK293 Tl flux = alters thallium flux in parental HEK293 cells, Kir2.1 counter-screen. FluxOR signal as % of negative control (100 = no effect), % at 10 µM. AID 2105. shares compounds with KCNQ2 pot. 2,300 compounds, 19% hits. FluxOR thallium flux fluorescence; 0% = unstimulated blank wells;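 active = dye signal at least 3 control SD above or below untreated wells in both duplicates, raw fluorescence within 3, either direction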;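 note: percent is based on the flux ratio of peak minus minimum fluorescence over baseline F0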
CHO-K1 Tl ctr = alters thallium flux in parental CHO-K1 cells, KCNQ2 counter-screen; activity increase over 3SD of controls, % at 10 µM; shares compounds with KCNQ2 pot; 1,200 compounds, 43% hits; FluxOR thallium flux fluorescence; zero = vehicle mean+3SD, 100% = vehicle-minus-blank window;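 active = signal rise of at least 3 SD above the untreated control mean, in both duplicate wells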;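 note: counter screen of KCNQ2 potentiator hits so any rise reflects channel-independent effects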
KCNQ1 sel pot = tests whether KCNQ2 potentiators also act on human KCNQ1 | shares compounds with KCNQ2 pot | CHO KCNQ1 stable, FluxOR thallium flux fluorescence; beyond 3SD, as % of vehicle-control signal | 1,200 compounds, 28% hits | activation over 3SD threshold, % at 10 µM;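 active = fluorescence ratio rise of at least 3 SD of vehicle wells above their mean, in both replicate wells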
KCNQ2 pot conf = confirmation of rat KCNQ2 potassium channel potentiators | potentiation, less the hit threshold, % at 10 µM | 1,200 compounds, 68% hits | CHO-KCNQ2 cells, FluxOR thallium flux fluorescence | shares compounds with KCNQ2 pot;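 active = fluorescence ratio rising 3 SD or more over the vehicle control mean in both replicates, plus primary screen hit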;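 note: peak minus minimum thallium fluorescence divided by baseline after K/Tl stimulus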
Kir2-1 sel = mouse Kir2.1 off-target activity of KCNQ2 potentiators. shares compounds with KCNQ2 pot. HEK293 Kir2.1, FluxOR thallium flux fluorescence. activity over 3SD threshold, % at 10 µM. 1,200 compounds, 2% hits;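 active = fluorescence ratio rise of at least 3 SD above the vehicle-control mean, seen in both replicates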
KCNQ2 W236L MoA = rat KCNQ2 W236L mutant potentiation by KCNQ2 potentiators; AID 2558; 940 compounds, 10% hits; CHO KCNQ2-W236L, automated patch clamp current; current increase over 3SD of negative controls (%), stronger effect = higher value, % at 25 µM; shares compounds with KCNQ2 pot;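 active = current increase at least 3 SD of the untreated controls above them in both duplicate recordings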
A number is an active result; n = inactive; x = no result shown; + = active, no number. Rows were chosen to be rich in hits. Some 1.6% of all compounds tested hit in one or more screens of this group. Unless noted, the rule behind the calls is not given here.

SMILES	KCNQ2 pot	KCNQ2 inh	others
COc1cc(CC(C)N)c(OC)cc1I (centres undefined)	n	n
O=P(Nc1ccccc1)(Nc1ccccc1)Oc1cccc(Cl)c1	n	-7.71	KCNQ2 block conf=n;KCNQ1 spec=n;CHO Tl ctr=n
Fc1ccc(CCNCc2ccccc2Cl)cc1	n	n
O=P(Nc1ccccc1)(Nc1ccccc1)Oc1ccccc1	x	n
Cc1ccc(-c2cc(-c3ccccc3)cc(-c3ccccc3)[n+]2-c2ccc(C(=O)O)cc2)cc1	x	n
CCCCCCCSc1cc(OC)c(CCN(C)C)cc1OC	n	-7.74	KCNQ2 block conf=-34.0%;KCNQ1 spec=-37.5%;CHO Tl ctr=-27.5%;KCNQ2 patch conf=n;Kir21 conf inh=19.0%;HEK293 Tl flux=n
O=C(Nc1cccnc1)c1c(O)c2c(n(Cc3ccccc3)c1=O)CCCC2	n	-5.82
CCOC(=O)CSc1ccc(C(=O)N2CCC3(CC2)OCCO3)cc1[N+](=O)[O-]	x	n
FC(F)(F)c1cccc(C2NCc3ccccc3-n3cccc32)c1 (centres undefined)	x	n
CS(=O)(=O)c1ccc(C(=O)N2CCC(C(=O)O)(c3ccccc3)CC2)cc1	n	n
COc1ccc(C(O)P(=O)(OC(C)C)OC(C)C)cc1 (centres undefined)	n	n
CC(C)OP(=O)(OC(C)C)C(NCc1ccccc1)c1ccccc1 (centres undefined)	x	n
COc1ccc(NC(c2ccccc2)P(=O)(Oc2ccccc2)Oc2ccccc2)cc1 (centres undefined)	n	-6.98	KCNQ2 block conf=-31.0%;KCNQ1 spec=n;CHO Tl ctr=n;KCNQ2 patch conf=+
CCCCCSc1cc(OC)c(CCN)cc1OC	x	n	Kir21 conf inh=46.5%;HEK293 Tl flux=n
CSCc1nnc2n1-c1ccc(Cl)cc1C(c1ccccc1)=NC2	n	n
c1ccc(CNc2c3c(nc4ccccc24)CCC3)cc1	n	n	Kir21 conf inh=n;HEK293 Tl flux=n
O=C(Nc1ccc(F)cc1)c1c(O)c2c(n(Cc3ccccc3)c1=O)CCCC2	x	n
Cc1ccc(C(=O)N[C@@H](C)CN2C3=NC[C@@H](Cc4ccccc4)N3C[C@H]2Cc2ccc(O)cc2)cc1Br	x	n	Kir21 conf inh=49.0%;HEK293 Tl flux=n
O=C1C(=O)c2cccc3cccc1c23	x	n
CCCCCn1c(=O)c(C(=O)Nc2nc(CC(=O)OCC)cs2)c(O)c2ccccc21	x	n
Oc1ccc(C2NCc3ccccc3-n3cccc32)cc1Cl (centres undefined)	n	n	Kir21 conf inh=59.0%;HEK293 Tl flux=n
COc1cccc(C2CC3C(=O)C=CC2N3Cc2ccccc2)c1 (centres undefined)	x	n
CC(C)CNc1c2c(nc3ccccc13)CCC2	n	n
CC1N=C(c2ccccc2)c2cc(Br)ccc2NC1=O (centres undefined)	n	n
COC(=O)C1=C(c2ccccc2)C[C@@H]2CC[C@H]1N2C(=O)N1CCC(C)CC1	x	n
SMILES	KCNQ2 pot	KCNQ2 inh	others
Oc1ccccc1-[n+]1c(-c2ccccc2)cc(-c2ccccc2)cc1-c1ccccc1	n	-7.58	KCNQ2 block conf=-16.5%;KCNQ1 spec=n;CHO Tl ctr=n;KCNQ2 patch conf=n;Kir21 conf inh=44.5%;HEK293 Tl flux=n
Cc1ccc(C(=O)N[C@@H](C)CN2C3=NC[C@H](Cc4ccccc4)N3C[C@H]2Cc2ccc(O)cc2)cc1Br	x	n
COc1ccc(-[n+]2c(-c3ccccc3)cc(-c3ccc(C)cc3)cc2-c2ccccc2)cc1	n	-10.1	KCNQ2 block conf=-26.0%;KCNQ1 spec=n;CHO Tl ctr=n;KCNQ2 patch conf=+;Kir21 conf inh=14.0%;HEK293 Tl flux=n
COc1ccc(C(=O)O/N=C(/C(N)=O)P(=O)(OC(C)C)OC(C)C)cc1	6.44	n	Kir21 conf inh=n;HEK293 Tl flux=n;CHO-K1 Tl ctr=n;KCNQ1 sel pot=4.2;KCNQ2 pot conf=27.2;Kir2-1 sel=n;KCNQ2 W236L MoA=n
CCOc1cc2c(cc1OCC)-n1cccc1C(c1c(O)cccc1OC)NC2 (centres undefined)	n	n
Cc1ccc(N2C(=O)NC(=O)C(CCc3ccccn3)(Cc3ccc(F)cc3)C2=O)cc1 (centres undefined)	x	n
COc1ccc(NC(c2ccccc2F)P(=O)(Oc2ccccc2)Oc2ccccc2)cc1 (centres undefined)	x	n
O=C(Nc1ccc(Cl)cc1)O/N=C(\c1ccccc1)c1ccccn1	n	-7.65	KCNQ2 block conf=n;KCNQ1 spec=n;CHO Tl ctr=n
COc1ccc(Cl)cc1C(=O)C1CCCN(Cc2cnc(C)s2)C1 (centres undefined)	n	n
O=C1C(=O)c2ccccc2-c2ccccc21	6.19	n	Kir21 conf inh=n;HEK293 Tl flux=n;CHO-K1 Tl ctr=n;KCNQ1 sel pot=n;KCNQ2 pot conf=n;Kir2-1 sel=n;KCNQ2 W236L MoA=3.4%
OC(c1cccc(Cl)c1)(c1cccc(Cl)c1)C1CN2CCC1CC2 (centres undefined)	x	n
COC(=O)C1=C(c2cc3ccccc3o2)C[C@@H]2CC[C@H]1N2C(=O)NCc1ccc(C(F)(F)F)cc1	n	n
COc1ccc(-c2cc(-c3ccccc3)[n+](C)c(-c3ccccc3)c2)cc1	x	n
CC1CCC(C(C)C)C(OC(=O)Cn2c(COc3ccccc3)[n+](C)c3ccccc32)C1 (centres undefined)	n	-9.99	KCNQ2 block conf=-55.0%;KCNQ1 spec=-52.5%;CHO Tl ctr=-50.5%;KCNQ2 patch conf=n;Kir21 conf inh=18.0%;HEK293 Tl flux=n
COc1ccccc1N1CCN(Cc2cccc(Br)c2)CC1	x	n
COC(=O)C(O)(c1ccc(NC(=S)NC(=O)c2ccccc2)cc1)C(F)(F)F (centres undefined)	x	n
CCOC(=O)c1c(C=O)c2ccccc2n1Cc1ccccc1	x	n
CON(C)C(=O)Nc1ccc(Cl)cc1	x	n
Cc1cc(OCC(=O)NCc2ccncc2)c2c3c(c(=O)oc2c1)CCCC3	x	n
CC(O)(CS(=O)(=O)c1cccc(C(F)(F)F)c1)C(=O)Nc1ccc(C(F)(F)F)cc1 (centres undefined)	x	n
